# VLA-4 inh: inhibition in a human VLA-4 binding assay; P13612; VLA-4 expressing cells, ligand binding flow cytometry; inhibition, % (about 7 µM as worked out from the volumes in the protocol); 330,000 tested, 0.2% active; AID 2557; in the data active = inhibition above about 50%
# CendR NRP1 mod: alters CendR peptide binding to human NRP-1. FAM-RPARPAR peptide binding to NRP-1, fluorescence polarization. inhibition, % at 25 µM. 360,000 tested, 0.85% active;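 active = inhibition or corrected inhibition above about 18%, plus a signal ratio from 0.5 to 1.5, limit read from the data, passing the limit was not always enough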
# Target sequence (O14786 whole entry, looked up): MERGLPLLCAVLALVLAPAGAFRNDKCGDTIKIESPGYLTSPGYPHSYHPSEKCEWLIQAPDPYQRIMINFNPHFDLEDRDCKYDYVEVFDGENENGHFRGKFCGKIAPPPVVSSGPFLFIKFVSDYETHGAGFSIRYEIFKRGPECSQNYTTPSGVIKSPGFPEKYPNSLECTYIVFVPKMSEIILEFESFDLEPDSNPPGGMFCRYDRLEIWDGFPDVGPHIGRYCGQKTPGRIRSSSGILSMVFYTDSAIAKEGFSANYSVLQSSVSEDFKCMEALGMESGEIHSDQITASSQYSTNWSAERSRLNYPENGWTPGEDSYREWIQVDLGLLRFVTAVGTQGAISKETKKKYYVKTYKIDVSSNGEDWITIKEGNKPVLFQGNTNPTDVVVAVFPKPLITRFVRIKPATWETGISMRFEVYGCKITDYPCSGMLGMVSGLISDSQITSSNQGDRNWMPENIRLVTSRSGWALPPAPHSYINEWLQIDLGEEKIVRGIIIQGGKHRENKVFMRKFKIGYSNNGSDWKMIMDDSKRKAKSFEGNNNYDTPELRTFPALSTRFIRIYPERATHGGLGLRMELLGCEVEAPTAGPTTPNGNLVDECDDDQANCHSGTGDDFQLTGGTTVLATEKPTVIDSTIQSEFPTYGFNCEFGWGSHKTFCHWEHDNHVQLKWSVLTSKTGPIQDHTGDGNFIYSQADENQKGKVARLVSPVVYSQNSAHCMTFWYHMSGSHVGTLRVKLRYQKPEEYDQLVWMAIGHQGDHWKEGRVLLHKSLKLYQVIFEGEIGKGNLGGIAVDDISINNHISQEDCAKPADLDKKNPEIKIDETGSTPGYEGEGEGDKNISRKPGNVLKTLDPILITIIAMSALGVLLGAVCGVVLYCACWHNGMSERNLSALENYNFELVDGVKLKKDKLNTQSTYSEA
# A3G deaminase: blocks human APOBEC3G single-stranded DNA deamination; inhibition, % at 20 µM; AID 493012; recombinant A3G, ssDNA deamination FAM/TAMRA fluorescence; 330,000 tested, 0.28% active;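 active = inhibition of at least 40% at 20 µM, with no more than 30% in the related APOBEC3A deaminase screen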;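 also: plate controls were DMSO wells with A3G for no effect and wells lacking A3G enzyme for full effect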
# MIN6 prolif: MIN6 beta-cell proliferation induction; proliferation, % at 10 µM; 330,000 tested, 0.29% active; AID 2380; MIN6 cells proliferation, ATPlite luminescence, 48 h; cells starved in 0.2% serum; 100% = growth in 10% serum;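 active = compounds whose signal lies at least 3.5 SD above the mean of all wells on their plate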;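 also: 0% = DMSO-treated cells in low-serum medium and 100% = 10% serum control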
# A3A deaminase: blocks human APOBEC3A ssDNA deamination; 330,000 tested, 0.41% active; P31941; inhibition, % at 20 µM; recombinant A3A, FAM/TAMRA ssDNA deamination fluorescence;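 active = at least 40% inhibition at 20 µM here, with at most 30% in a related deaminase screen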;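 also: plate controls were A3A with DMSO for no effect and wells lacking A3A enzyme for full effect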
# A3A conf: APOBEC3A (human) deaminase inhibition, confirmed; 1,400 tested, 63% active; AID 493151; recombinant A3A, ssDNA deaminase UDG fluorescence assay; inhibition, % at 20 µM; shares compounds with A3A deaminase;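 active = inhibition reaching a set limit, 80% of the first screen's cutoff, at 20 µM in any replicate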;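 also: plate controls were DMSO wells with A3A for no effect and wells lacking A3A enzyme for full effect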
# UDG ctr A3A: inhibits UDG, flagging false APOBEC3A inhibitors. 1,000 tested, under 10 active. UDG counterscreen, FAM/TAMRA uracil oligo fluorescence. shares compounds with A3A deaminase. inhibition, % at 20 µM. AID 504714; call rule not given here
# An asterisk follows results filed as active; nt = not tested or not shown. Shown are actives, neighbours in structure and some others; about 1.8% of the full set was active somewhere.
SMILES,VLA-4 inh,CendR NRP1 mod,A3G deaminase,MIN6 prolif,A3A deaminase,A3A conf,UDG ctr A3A
COc1ccc(CC(=O)N/N=C/c2ccc(-c3cccc(C(=O)O)c3)o2)cc1OC,-10,-46,6,-3,42*,25,nt
COc1cccc(/C(C)=N/NC(=O)Cc2c(C)[nH][nH]c2=O)c1,-7,16,-8,-4,-5,nt,nt
Cc1ccc(NC(=O)c2ccccc2CCc2ccccc2)c(C)c1,10,19,2,0,100*,4,nt
Cc1ccc(F)cc1NC(=O)CCc1c(C)[nH]c(=O)c(C#N)c1C,0,5,-4,-1,6,nt,nt
COc1cc(C(CC(=O)Nc2ccc(Cl)cn2)N2Cc3ccccc3C2=O)cc(OC)c1OC (centres undefined),3,-3,-7,-4,-3,nt,nt
CCOc1ccc(/C=c2\sc3nc(-c4ccco4)nn3c2=O)cc1OCC,3,-32,19,-3,74*,31*,-4
COC(=O)CCC(=O)OC1(C)C(=O)C=C2C=C(C3CC3)N(C3CCCCC3)C=C2C1=O (centres undefined),7,17,-9,4,48*,-5,-2
CCn1nc(NC(=O)C(C)C)c2cc3cccc(C)c3nc21,-14,17,-8,-3,-2,nt,nt
Cc1ccccc1COc1ccc(-c2nnn(CC(=O)O)n2)cc1,2,-2,-1,-2,40*,23,2
Nc1ncnc(NCc2ccccc2)c1[N+](=O)[O-],1,-2,-3,-3,-1,nt,nt
O=C(CCCNC(=O)c1ccc(Cl)cc1)Nc1ccccc1C(F)(F)F,14,1,-10,-3,-1,nt,nt
O=C(Nc1ccc(C(=O)N2CCN(c3ccc(F)cc3)CC2)cc1)C1=CSCCO1,21,-1,-8,-4,-7,nt,nt
CN1CCN(S(=O)(=O)c2ccc(C3CCCCC3)cc2)CC1,nt,2,8,5,45*,50*,1
CCOC(=O)c1c(NC(=O)CNCCO)sc(C)c1C,21,-8,-4,-1,-3,nt,nt
Cc1ccc(NC(=O)c2ccc([N+](=O)[O-])o2)cc1S(=O)(=O)N1CCOCC1,4,1,2,-6,4,nt,nt
CCn1c(-c2ccccc2Cl)nn(CC(=O)Nc2ccccc2C)c1=S,4,-4,13,1,66*,24,nt
C[n+]1ccccc1N1CCN(c2ccccc2Cl)CC1,17,4,28,-2,60*,26,nt
CCN1CCN(S(=O)(=O)c2ccc(Cl)c(C(=O)Nc3cc(Cl)ccc3N3CCOCC3)c2)CC1,-9,0,28,-5,54*,58*,0
CC1CCN(C(=O)c2ncn(C)c2C(=O)N2CCC(C)CC2)CC1,12,1,20,-2,55*,69*,-2
CN(C)CCCN(C(=O)c1ccc(S(=O)(=O)N(C)Cc2ccccc2)cc1)c1nc2cc3c(cc2s1)OCO3,4,9,-4,-6,-2,nt,nt
O=C(O)c1cccc(-n2cccc2/C=C2/NC(=O)N(Cc3ccccc3F)C2=O)c1,0,-26,11,-4,62*,62*,-1
Cc1cccc(-n2ncc3c(NCCCO)ncnc32)c1,-6,7,1,-3,2,nt,nt
Cc1ccc(N2C(SCC(=O)O)=NC(=Nc3cccc(C)c3)C23CCCC3)cc1,13,0,5,-3,44*,15*,-2
CCCCNC(=O)C1(C)CCCCN1C(=O)c1cccs1 (centres undefined),nt,-5,nt,nt,nt,nt,nt
CCC(NC(=O)c1cc(COc2ccc(F)cc2Cl)on1)c1ccncc1 (centres undefined),nt,-2,-5,-3,-5,nt,nt
SMILES,VLA-4 inh,CendR NRP1 mod,A3G deaminase,MIN6 prolif,A3A deaminase,A3A conf,UDG ctr A3A
O=C(N/N=C/c1ccc(-c2ccccc2C(=O)O)o1)c1cccs1,-1,-2,20,-2,46*,38*,-3
COc1ccc(NC(=O)/C=C/c2cccc(Br)c2)cn1,-1,12,-7,1,41*,15*,1
CC1(C)S[C@@H]2[C@H](NC(=O)C(C(=O)O)c3ccccc3)C(=O)N2[C@H]1C(=O)O (some centres undefined),19,-26,-3,-2,-1,nt,nt
COC(=O)c1cc(NC(=O)COC(=O)C2COc3ccccc3O2)cc(C(=O)OC)c1 (centres undefined),-5,-6,-4,0,-3,nt,nt
COc1ccc(Br)c(C(=O)OCC(=O)N2CCC(Cc3ccccc3)CC2)c1,nt,1,0,-7,-3,nt,nt
CCn1c(SCC(=O)O)nc2sc3c(c2c1=O)CCC3,1,17,17,1,54*,48*,6
COc1cc(/C=N/n2c(-c3cc(C)[nH]n3)n[nH]c2=S)cc(OC)c1O,-7,-5,38,-1,-1,nt,nt
COc1cc2cc(CN(CCCO)S(=O)(=O)c3ccccc3)c(=O)[nH]c2cc1OC,18,-1,-8,-2,-7,nt,nt
O=C(OCc1nc2ccsc2c(=O)[nH]1)c1ccccc1,49,7,-11,0,56*,-2,-2
O=C(/C=C/c1ccccc1)c1cc(Br)ccc(=O)c1O,-2,-66,17,-6,41*,40*,nt
O=C(CN1CCN(C2CCCCC2)CC1)c1c[nH]c2ccccc12,-48,5,27,0,51*,20,nt
CCN1C(N(C)CCc2c[nH]c3ccccc23)=N[C@@H](c2cccc(C(F)(F)F)c2)C(C(=O)OC)=C1C,4,-12,4,-6,31,nt,nt
O=C(Nc1nnc(SCc2c(Cl)cccc2Cl)s1)C1CC(=O)N(c2ccc3c(c2)OCCO3)C1 (centres undefined),3,-13,21,-2,64*,23,nt
C[C@H](NC(=O)c1ccccc1Cl)C(=O)NCc1cccs1,9,-1,5,-2,59*,5,nt
CCOC(=O)c1ccc2c(c1)[n+](CC)c(C)n2-c1ccccc1,8,5,26,2,75*,85*,2
COc1ccc(Nc2nc(C)cc(C)c2C#N)cc1,1,5,-5,-3,-4,nt,nt
COc1cc(/C=C/c2cccc[n+]2C)ccc1OCC(=O)Nc1ccccc1,-2,-8,22,0,73*,79*,3
Cn1cc(C(=O)c2ccc(Cl)cc2Cl)cc1C(=O)N/N=C(\N)COc1ccc(Cl)cc1,-1,-1,-6,-7,-1,nt,nt
Cc1cccc(N=NC(=S)NNc2cccc(C)c2)c1,nt,17,nt,nt,nt,nt,nt
CCOC(=O)C1CCN(S(=O)(=O)c2ccc3c(c2)CC(=O)N3C)CC1,12,3,28,-2,52*,55*,-4
CN1/C(=C/c2cccc[n+]2C)Sc2ccccc21,-205,-6,21,-7,62*,87*,-1
